Our source for the growth values is PubChem BioAssay (NCI).

About 83,000 compounds went through this panel and 20% of them were active in at least one assay; those are over-represented in the sample as a whole.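 Negative percent growth values reflect cell death: -40 means 40% of the cells present at the start died, and -100 means all died.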 Values without a mark were called inactive. The source made the active and inactive calls. The calls were made as follows: active = growth percent below 10; inactive = the rest.

Test systems include NCI-H23 lung; NCI-H226 lung; NCI-H322M lung; HOP-62 NSCLC; NCI-H460 lung; HOP-92 NSCLC; NCI-H522 lung; A549/ATCC NSCLC; 786-0 renal; COLO 205 colon.
Common to all, as to assay: NCI-60 one-dose screen, 48 h (100 = growth as untreated, 0 = no growth, -100 = all killed)
Settings in all cases: 10 µM unless noted

Regarding `O=C(O)CCNC1CCCCC1`, the growth in the test on NCI-H23 lung is 90.4%; in the test on NCI-H226 lung it was 93.9%; in the test on NCI-H322M lung, 115%; in the test on HOP-62 NSCLC, 91.6%; with NCI-H460 lung, 99.3%; in the test with HOP-92 NSCLC, 100%. Also, the growth with NCI-H522 lung was 79.7%; in the test with A549/ATCC NSCLC it was 102%; with 786-0 renal, 101%; with COLO 205 colon it was 95.8%.
With `Cc1cc(C)cc(Nc2nccc(-c3c(-c4ccc(F)cc4)ncn3C3CCNCC3)n2)c1`, the growth in the test with NCI-H23 lung is 43.1%; with NCI-H226 lung, 32.3%; in the test on NCI-H322M lung it was 32.2%; in the test on HOP-62 NSCLC, 25.4%; in the test with NCI-H460 lung, -5.36% (active); in the test on HOP-92 NSCLC, 26.7%. The growth in the test with NCI-H522 lung was -36.2% (active); with A549/ATCC NSCLC, 6.65% (active); in the test on 786-0 renal it was 11.8%; in the test with COLO 205 colon, -66% (active).
Consider `CCCCC(=O)Nc1c(C(=O)Nc2ccccc2)sc2nc3c(cc12)C(OC(=O)CCCC)CCC3` (stereo not given), for which the growth in the test on NCI-H23 lung was 95.6%; in the test on NCI-H226 lung, 92.6%; in the test with NCI-H322M lung, 113%; in the test on HOP-62 NSCLC, 101%; in the test on NCI-H460 lung it was 85.9%; in the test on HOP-92 NSCLC, 84.4%. Further, the growth in the test on NCI-H522 lung is 77%; in the test on A549/ATCC NSCLC, 105%; in the test on 786-0 renal, 84.1%; in the test on COLO 205 colon it was 90.3%.
As for `COc1cc(/C=C/C(=O)/C=C/c2cc3ccc(Cl)cc3[nH]c2=O)ccc1O`, the growth in the test on NCI-H23 lung was 61.2%; with NCI-H226 lung, 80.1%; in the test on NCI-H322M lung, 92.2%; in the test with HOP-62 NSCLC, 114%; with NCI-H460 lung, 53.3%; in the test with HOP-92 NSCLC it was 77.4%. Moreover, the growth in the test with NCI-H522 lung was 66.4%; with A549/ATCC NSCLC, 79.8%; in the test with 786-0 renal, 30.8%; in the test on COLO 205 colon it was 105%.
Regarding `COc1ccc(-c2nc(C#N)c(NCC(c3ccco3)N3CCCC3)o2)cc1` (stereo not given), the growth in the test with NCI-H23 lung is 53.7%; with NCI-H226 lung, 101%; in the test with NCI-H322M lung, 43.3%; in the test on HOP-62 NSCLC, 47.1%; in the test with NCI-H460 lung it was 24.1%; in the test on HOP-92 NSCLC, 58.2%. In addition, the growth was 30.6% with NCI-H522 lung, 43.7% in the test with A549/ATCC NSCLC, 34% with 786-0 renal and 19.9% in the test on COLO 205 colon.
With `COc1ccc2oc(=O)cc(-c3c(C#N)c(N)n4nc(N)c(C#N)c4c3C#N)c2c1`, the growth in the test with NCI-H23 lung is 102%; in the test on NCI-H226 lung, 95.4%; with NCI-H322M lung, 96.8%; in the test on HOP-62 NSCLC it was 90.9%; with NCI-H460 lung, 101%; in the test on HOP-92 NSCLC, 97.3%. Besides, the growth is 80.1% with NCI-H522 lung, 95% in the test with A549/ATCC NSCLC, 103% in the test with 786-0 renal and 108% in the test on COLO 205 colon.
As for `CC1(C)Cc2c(Br)c(Br)c(Br)c(OCC(O)CN3CCOCC3)c2O1` (stereo not given), the growth in the test with NCI-H23 lung is 93.9%; in the test with NCI-H226 lung, 109%; with NCI-H322M lung, 72.4%; in the test with HOP-62 NSCLC, 97.3%; with NCI-H460 lung it was 93.8%; in the test with HOP-92 NSCLC, -38.2% (active). In addition, the growth in the test with NCI-H522 lung is -84.2% (active); in the test on A549/ATCC NSCLC, 86.7%; with 786-0 renal, 79.2%; with COLO 205 colon, 116%.
Regarding `CCOC(=O)C1=C(C)n2nc(CC#N)c(C#N)c2NC1c1ccc(Cl)cc1` (stereo not given), the growth in the test on NCI-H23 lung was 86.3%; with NCI-H226 lung it was 81.8%; with NCI-H322M lung, 91.7%; in the test on HOP-62 NSCLC, 91.5%; in the test with NCI-H460 lung it was 105%; with HOP-92 NSCLC, 90%. In addition, the growth in the test on NCI-H522 lung was 95.4%; in the test with A549/ATCC NSCLC, 104%; with 786-0 renal it was 106%; in the test on COLO 205 colon, 103%.
Regarding `O=C(Nc1ccc2ncnc(Nc3cccc(C(F)(F)F)c3)c2c1)c1cccs1`, the growth in the test with NCI-H23 lung was 30.2%; with NCI-H226 lung, 67.6%; in the test on NCI-H322M lung, 40.7%; in the test with HOP-62 NSCLC, 58.4%; with NCI-H460 lung, 22.5%; in the test with HOP-92 NSCLC it was 67.6%. Also, the growth in the test on NCI-H522 lung was 33.8%; in the test on A549/ATCC NSCLC it was 32.4%; in the test on 786-0 renal, 57%; in the test with COLO 205 colon it was 24.1%.
As to `COc1ccc2nc(-c3ccc(Cl)cc3)cc(C(=O)N3N=C(c4ccc(N)cc4)CC3c3ccccc3)c2c1` (stereo not given), the growth with NCI-H23 lung was 62%; in the test on NCI-H226 lung, 63.8%; with NCI-H322M lung, 54%; with HOP-62 NSCLC, 42.5%; in the test with NCI-H460 lung, 25.5%; with HOP-92 NSCLC it was 58.9%. Besides, the growth with NCI-H522 lung is 34.7%; in the test on A549/ATCC NSCLC it was 46.9%; in the test with 786-0 renal it was 31.8%; in the test on COLO 205 colon it was 42.3%.
For `O=C(Nc1ccc(N=Cc2ccccc2O)cc1)NC1C=c2ccccc2=CC1` (stereo not given), the growth was 100% with NCI-H23 lung; 87.8% with NCI-H226 lung; 98.6% with NCI-H322M lung; 101% with HOP-62 NSCLC; 108% with NCI-H460 lung; 109% with HOP-92 NSCLC. Also, the growth in the test with NCI-H522 lung is 93.3%; in the test on A549/ATCC NSCLC, 87.9%; with 786-0 renal, 98.2%; in the test on COLO 205 colon, 117%.
For `NS(=O)(=O)c1ccc(C2C3=C(CCCC3=O)OC3=C2C(=O)c2ccccc2C3=O)cc1` (stereo not given), the growth in the test on NCI-H23 lung was -31.3% (active); in the test with NCI-H226 lung, -56.7% (active); in the test with NCI-H322M lung, 6.58% (active); with HOP-62 NSCLC it was -89.8% (active); in the test on NCI-H460 lung, -71.4% (active); with HOP-92 NSCLC it was -31.7% (active). Besides, the growth is -73.7% (active) in the test on NCI-H522 lung, -34.9% (active) with A549/ATCC NSCLC, -90.7% (active) in the test on 786-0 renal and -80.3% (active) in the test on COLO 205 colon.
`CN1CCN(S(=O)(=O)O[C@@H]2C(=O)N(c3cc4c5ccccc5ccc4c4ccccc34)[C@H]2c2ccc(F)cn2)CC1`: the growth is 90.6% in the test with NCI-H23 lung; 91.2% in the test on NCI-H226 lung; 87.4% in the test with NCI-H322M lung; 86.6% with HOP-62 NSCLC; 98% in the test with NCI-H460 lung; 65.3% with HOP-92 NSCLC. Also, the growth in the test on NCI-H522 lung was 70.3%; with A549/ATCC NSCLC, 83.4%; in the test with 786-0 renal it was 79.8%; in the test with COLO 205 colon, 96.7%.
For `COC(=O)CCc1cc(O)c2c(c1)[C@@H](C(=O)OC)[C@H](c1ccc(O)c(O)c1)O2`, the growth in the test on NCI-H23 lung was 76.5%; in the test on NCI-H226 lung it was 102%; in the test on NCI-H322M lung, 98.3%; in the test on HOP-62 NSCLC, 54.3%; in the test on NCI-H460 lung it was 107%; with HOP-92 NSCLC, 79.8%. The growth in the test on NCI-H522 lung was 51.8%; in the test on A549/ATCC NSCLC, 98%; in the test with 786-0 renal, 93.9%; in the test with COLO 205 colon, 104%.
